We go through 62 molecules from PubChem BioAssay AID626 (Vanderbilt High Throughput Screening Facility, 2007).

SMILES strings stand for the structures. Among all 64,000 compounds or so, about 1,900 (3%) were called active.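 The calls were made as follows: active = fluorescence rise, raw or as B-score row- and column-corrected plate score, outside the 99.7% band of its plate's samples, either direction; inactive = the rest.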 Only a selection was taken, and actives are over-represented in it overall.

The subject of the assay is Muscarinic acetylcholine receptor M1. In words: direct activation of M1 receptor calcium signal – CHO-M1 cells, Fluo-4 calcium, agonist mode, primary screen (AID 626). As to conditions: Fluo-4 calcium fluorescence, at 10 µM, hits give high values.
Regarding `Cc1cc(NC(=O)CCC2COc3ccccc3O2)no1` (configuration not stated), the B-score was -0.76 (inactive).

For the molecule `COc1ccccc1Nc1nc(N)nc(CN(C)C2CCCCC2)n1`, the B-score was 0.169 (inactive).

As for `Cc1ccc2cc(C#N)c(SCC(=O)NCC3CCCO3)nc2c1C` (configuration not stated), the B-score is 0.58 (inactive).

As to `CN(C)CCCNc1c2c(c(C#N)c3nc4ccccc4n13)CCC2`, the B-score was 0.715 (inactive).

Turning to `CCN1CCCC1CNc1ncnc2c1[nH]c1ccc(F)cc12` (configuration not stated), the B-score was 0.0374 (inactive).

`CC1=C2C(=O)OC(c3ccoc3)C2(C)CCC1` (configuration not stated): the B-score was -1.22 (inactive).

Consider `C=C1c2cc(CC)ccc2NC(=O)N1c1ccc(C)cc1`, for which the B-score is -1.17 (inactive).

As to `O=C(NC1CC2CCCC(C1)N2C(=O)N1CCCCC1)C1CCCCC1` (configuration not stated), the B-score was 0.398 (inactive).

For `N#CC1=C(N)Oc2c(sc3ccccc23)C1c1ccco1` (configuration not stated), the B-score was 52 (active).

With `N#CCCN1CCN(S(=O)(=O)c2ccc(S(=O)(=O)NC3CC3)cc2)CC1`, the B-score is 0.386 (inactive).

On to `O=C(Nc1nn(Cc2ccccc2F)cc1Br)c1cccs1`, for which the B-score was -0.416 (inactive).

For `Cc1cc(C)c2cc(CN(Cc3cccs3)Cc3nnnn3CC3CCCO3)c(=O)[nH]c2c1` (configuration not stated), the B-score was -0.2 (inactive).

Turning to `COc1ccccc1NC(=O)CSc1nc2sc(C)c(C)c2c(=O)n1Cc1ccco1`, the B-score was -1.75 (inactive).

For `CSCCC(NC(=O)C1CCC(C)CC1)C(=O)NCc1ccco1` (configuration not stated), the B-score was -0.577 (inactive).

Consider `CCOc1cc(C2C(C(=O)OC)=CN(C3CCCC3)C=C2C(=O)OC)cc(Br)c1O`, for which the B-score is -0.323 (inactive).

In the case of `O=C(Nc1ccc(F)cc1)c1cccnc1N1CCOCC1`, the B-score was 0.0065 (inactive).

As for `O=C(CC1Oc2ccccc2NC1=O)NCCCN1CCN(Cc2ccccc2)CC1` (configuration not stated), the B-score is -0.153 (inactive).

For the molecule `COC(=O)c1cn(C)c2ccc(S(=O)(=O)N3CC(C)CC(C)C3)cc2c1=O` (configuration not stated), the B-score was -0.784 (inactive).

Regarding `N#Cc1nc(-c2ccc(OCc3ccccc3)cc2)oc1NCCCN1CCOCC1`, the B-score is 1.06 (inactive).

Regarding `COC(=O)c1ccc(N(CC(=O)NC2CCCC2)C(=O)CNC(=O)c2ccco2)cc1`, the B-score is -0.016 (inactive).

Regarding `Cc1cc(C)nc(SCc2nnc(SCC(=O)Nc3ncc(C)s3)n2Cc2ccco2)n1`, the B-score is 0.0432 (inactive).

With `CCOC(=O)C1=C(C)NC(=O)N(C(C)=O)C1c1ccc(Cl)cc1` (configuration not stated), the B-score is -0.0464 (inactive).

In the case of `O=c1c2ccccc2nc(CSc2nnnn2-c2ccccc2)n1-c1ccccc1`, the B-score was -1.38 (inactive).

For `Cc1cccn2c(=O)c3cc(C#N)c(=O)n(CCCN4CCOCC4)c3nc12`, the B-score is -0.675 (inactive).

With `CCOP1(=O)C=C(C(C)(C)C)OC1c1ccc(F)cc1` (configuration not stated), the B-score is -0.203 (inactive).

`CCOC(=O)Nc1ccc2c(c1)N(C(=O)CN1CCN3CCCC3C1)c1ccccc1CC2` (configuration not stated): the B-score was 0.0902 (inactive).

In the case of `CCCOC(=O)c1cc2ccccc2oc1=O`, the B-score was -0.13 (inactive).

Turning to `CC(C)n1c(SCC(=O)Nc2ccccc2N2CCCCC2)nc2c1c(=O)n(C)c(=O)n2C`, the B-score was 0.367 (inactive).

For `Cc1nc2ccccc2c2oc(C(=O)NCC3CCCO3)cc12` (configuration not stated), the B-score is 2.93 (active).

`CC(=O)NC1CC2CCCC(C1)N2CC(=O)Nc1ccccc1` (configuration not stated): the B-score is -1.24 (inactive).

As to `COc1ccccc1CNC(=O)CCCNS(=O)(=O)c1cccc2nsnc12`, the B-score is -0.144 (inactive).

With `CCn1c(CNc2ccc(OC)cc2)nnc1SCC(=O)c1ccc(OC)cc1`, the B-score is 0.245 (inactive).

With `O=C(Nc1cccc(-c2nnc(-c3ccccc3)o2)c1)C1CCCO1` (configuration not stated), the B-score is 8.44 (active).

Turning to `CN1C(=O)c2ccc(NC(=O)c3c(F)c(F)c(F)c(F)c3F)cc2C1=O`, the B-score is 4.34 (active).

For `CCOC(=O)C1CCCN(C(=O)Cn2ncc3c(=O)oc4ccc(C)cc4c32)C1` (configuration not stated), the B-score is -0.657 (inactive).

For `O=C(c1cc(-c2cccs2)on1)N1CCCCC1`, the B-score is 1.09 (inactive).

Turning to `CCCC(=O)Nc1ccccc1N1CCN(C(=O)c2ccccc2)CC1`, the B-score was 0.545 (inactive).

For `CN1CCCC(OC(=O)COc2ccc(Br)cc2)C1` (configuration not stated), the B-score is 2.29 (inactive).

Regarding `COc1ccc(CCNc2ncnc3nc[nH]c23)cc1OC`, the B-score was -0.961 (inactive).

With `CS(=O)(=O)N(Cc1nc2sc3c(c2c(=O)[nH]1)CCCC3)C1CCCCC1`, the B-score was -0.0154 (inactive).

`COc1c(F)c(F)c(-c2csc(N)n2)c(F)c1F`: the B-score is -0.0216 (inactive).

With `COc1ccccc1Oc1ccc(S(=O)(=O)Nc2cccnc2)cc1`, the B-score was 14.6 (active).

`COc1ccc(CCNC(=O)c2ccco2)cc1`: the B-score was 78.9 (active).

In the case of `CCOc1cc(N2CCOCC2)c(OCC)cc1NC(=O)COc1cccc2cccnc12`, the B-score is 4.8 (active).

With `O=C(Nc1ccncc1)c1cc2ccccc2o1`, the B-score is -0.306 (inactive).

Consider `COc1ccc(C(C(O)C(=O)c2c[nH]c3ccccc23)N2CCN(c3ccccc3)CC2)cc1` (configuration not stated), for which the B-score was 3.3 (active).

In the case of `O=C(c1ccc(=O)[nH]c1)N(Cc1ccco1)C1(C(=O)NC2CCCCC2)CCCCC1`, the B-score was 0.118 (inactive).

For `O=C(CSc1nnc(-c2ccco2)n1Cc1ccccc1)NC(=O)NCc1ccco1`, the B-score is 2.23 (active).

Consider `COc1ccc(S(=O)(=O)N2CCN(C(=O)c3cccs3)CC2)cc1OC`, for which the B-score is -1.5 (inactive).

For `NC(=S)c1ccc(C(N)=S)o1`, the B-score is 2.43 (inactive).

Turning to `CCOC(=O)c1ccc(NC(=O)CSc2nnc(COc3ccccc3OC)n2C)cc1`, the B-score is 0.692 (inactive).

As to `COc1ccc(S(=O)(=O)N2CCC(C(=O)N3CCc4ccccc4C3)CC2)cc1OC`, the B-score was 0.201 (inactive).

On to `O=C(c1ccccc1)c1ccc(OC(=O)N2CCCC2)cc1`, for which the B-score is -2.34 (active).

Regarding `O=C(Oc1ccc2c(c1)CCC2)N1CCOCC1`, the B-score was -0.594 (inactive).

In the case of `Cc1nn2c(c1-c1ccccc1)N=C(c1ccco1)CC2c1ccccc1` (configuration not stated), the B-score is 5.88 (active).

For the molecule `CCc1ccc(Nc2ncc3c(n2)CC(c2ccco2)CC3=O)cc1` (configuration not stated), the B-score was 0.24 (inactive).

For the molecule `CCC(=O)N1c2ccc(S(=O)(=O)CCC(=O)N3CCN(c4ccccc4)CC3)cc2CC1C` (configuration not stated), the B-score is -2.01 (inactive).

Consider `Cn1c(=O)[nH]c(=O)c2c1nc(NCCCn1ccnc1)n2Cc1cccc(Br)c1`, for which the B-score was 0.757 (inactive).

Regarding `CCOC(=O)c1ccc(Nc2cc(C)nc3nc(C)nn23)cc1`, the B-score was -0.0395 (inactive).

As to `COC(=O)c1ccc(NC(=O)c2ccco2)cc1`, the B-score was -0.218 (inactive).

Turning to `CCNS(=O)(=O)c1ccc(NC(=O)Nc2cccc(OC)c2)cc1`, the B-score is 2.45 (inactive).

As to `CN1CCN(S(=O)(=O)c2ccc(NC(=O)c3ccco3)cc2)CC1`, the B-score was 0.741 (inactive).
